Most compounds without a hit are left out; they make up all but 2.9% or so of the library.
PME-1 inh = PME-1 (human) inhibition; Q9Y570; hit rate 0.53% among 320,000; inhibition, % at 5.9 µM; AID 2130; recombinant PME-1, FP-Rh probe fluorescence polarization;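 active = inhibition above the campaign mean of all compounds plus 3 SD, cut at about 26% in these data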;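 note: competitive labeling of PME-1 active site by serine hydrolase directed probe; 0% = PME-1 with DMSO and 100% = wells lacking PME-1 enzyme; inhibitors block probe labeling so polarization falls and inhibition rises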
Target sequence (Q9Y570 whole entry, looked up): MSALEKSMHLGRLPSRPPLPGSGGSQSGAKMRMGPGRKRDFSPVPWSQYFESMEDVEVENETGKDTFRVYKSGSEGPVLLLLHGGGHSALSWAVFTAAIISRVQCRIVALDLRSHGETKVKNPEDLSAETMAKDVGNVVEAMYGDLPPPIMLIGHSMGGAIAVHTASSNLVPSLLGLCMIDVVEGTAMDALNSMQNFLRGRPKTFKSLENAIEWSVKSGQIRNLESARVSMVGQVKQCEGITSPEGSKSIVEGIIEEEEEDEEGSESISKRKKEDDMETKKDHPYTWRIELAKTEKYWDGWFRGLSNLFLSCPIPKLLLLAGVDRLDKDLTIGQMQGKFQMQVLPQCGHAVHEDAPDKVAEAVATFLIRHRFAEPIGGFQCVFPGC
PAFAH1B2 FP inh = blocks human PAF acetylhydrolase 1b catalytic subunit 2. recombinant PAFAH1B2, FP-rhodamine activity probe, fluorescence polarization. hit rate 1.2% among 340,000. inhibition, % at 3.39 µM. P68402;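 active = inhibition above the mean of all tested compounds plus 3 SD, cut at about 24% in these data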;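 note: 0% = enzyme with DMSO and 100% = wells lacking PAFAH1B2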
Target sequence (P68402 whole entry, looked up): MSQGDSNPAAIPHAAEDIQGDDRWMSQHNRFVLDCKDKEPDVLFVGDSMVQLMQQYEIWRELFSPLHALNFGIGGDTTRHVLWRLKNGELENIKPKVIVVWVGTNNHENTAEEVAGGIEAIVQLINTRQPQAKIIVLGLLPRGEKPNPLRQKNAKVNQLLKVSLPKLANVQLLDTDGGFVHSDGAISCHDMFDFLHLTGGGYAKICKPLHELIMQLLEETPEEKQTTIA
PAFAH1B3 FP inh = PAFAH1B3 (human) inhibition. AID 492972. Q15102. recombinant PAFAH1B3, FP-rhodamine probe, fluorescence polarization. hit rate 0.28% among 340,000. inhibition, % at 3.39 µM;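 active = inhibition above the screen-wide average of all tested compounds plus 3 SD, cut at about 25% in these data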;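 note: 0% = enzyme with DMSO only and 100% = wells lacking PAFAH1B3 protein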
PAFAH2 FP inh = PAFAH2 (human) inhibition | Q99487 | recombinant PAFAH2, FP-rhodamine activity probe, fluorescence polarization | inhibition, % at 3.39 µM | hit rate 0.99% among 340,000;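 active = inhibition above the mean over all tested compounds plus 3 SD, cut at about 30% in these data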;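 note: inhibitors block probe labeling of enzyme so polarization drops; 0% = enzyme with DMSO and 100% = wells lacking PAFAH2 protein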
Fam108B inh = counter-screen for RBBP9 inhibitors: inhibitors of mouse Fam108B. recombinant Fam108B, FP-Rh probe fluorescence polarization. inhibition, % at 9.51 µM. hit rate 0.33% among 300,000. AID 1947;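 active = inhibition above the screen mean inhibition plus 3 SD, computed separately per campaign, cut at about 18% in these data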;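 note: inhibitors lower polarization as less probe binds the enzyme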
pPAFAH FP inh = pPAFAH (human) enzyme inhibition | Q13093 | recombinant pPAFAH, FP-rhodamine probe fluorescence polarization | inhibition, % at 3.39 µM | hit rate 1.5% among 330,000 | AID 463082;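 active = inhibition above the mean inhibition across the screen plus 3 SD, cut at about 25% in these data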;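 note: inhibitors block binding of the rhodamine activity-based probe so polarization drops; 0% = enzyme with DMSO and 100% = wells lacking pPAFAH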
* hit, by the source's call; x = not tested or not shown.

SMILES | PME-1 inh | PAFAH1B2 FP inh | PAFAH1B3 FP inh | PAFAH2 FP inh | Fam108B inh | pPAFAH FP inh
CCOC(=O)c1cc(C(=O)c2cc(Br)ccc2O)coc1=N | 2.4 | 6.3 | 8.1 | 1.9 | 5.0 | 3.6
O=C1c2ccccc2C(=O)c2c1cccc2N1CCCC1 | 22.1 | 4.7 | 8.8 | 7.8 | 12.6 | 19.5
COc1cc2[nH]c(=O)n(CCCCCC(=O)N3CCN(c4ccccc4)CC3)c(=O)c2cc1OC | 2.4 | 3.5 | 3.0 | 2.5 | -2.4 | 26.9*
O=C(NC(Cc1ccccc1)C(=O)O)C1CCN(S(=O)(=O)c2cccc(C(F)(F)F)c2)CC1 (stereo not given) | 8.6 | 11.3 | 7.8 | -3.3 | -1.2 | 27.3*
COc1ccccc1NS(=O)(=O)c1ccc(O)c(C(N)=O)c1 | 5.2 | -2.5 | 8.5 | -4.5 | -0.2 | 5.3
COc1ccc(/C=C/CN2CCC(n3nccc3NC(=O)C3CC3)CC2)cc1 | -3.1 | 5.1 | 4.8 | 2.8 | -2.8 | 4.0
Oc1ccc(/C=N/N(c2ccccc2)c2ccccc2)cc1O | -5.1 | 1.3 | 3.8 | -4.8 | -1.8 | 68.9*
C=CCOc1ccc(C=NNc2ccc(S(=O)(=O)Nc3ccccc3C(=O)O)cc2[N+](=O)[O-])cc1OC | x | 9.8 | 15.1 | 13.2 | x | 36.8*
CSc1nc(N)nc2c1ncn2CC(=O)N1CCN(Cc2c(C)cc(C)cc2C)CC1 | x | 4.6 | 1.9 | 2.2 | x | -21.7
COc1ccc(NC(=O)COC(=O)c2ccc(O)cc2)c([N+](=O)[O-])c1 | 9.9 | -0.2 | 6.1 | 49.3* | 3.7 | 27.9*
CCC(C)Nc1nc(N)c([N+](=O)[O-])c(Nc2cc(OC)ccc2OC)n1 (stereo not given) | 28.2* | 5.9 | 9.2 | 13.2 | 4.8 | 29.1*
O=C(CNc1cccc2ccccc12)N/N=C/c1ccccn1 | 13.0 | x | x | x | 0.5 | 11.3
O=S(=O)(Nc1cccnc1)c1ccc(Br)c2ccccc12 | 5.3 | 25.9* | 8.8 | 3.1 | -2.5 | 10.7
CC(C)NC[C@H](O)c1ccc(O)c(O)c1 | 0.2 | -2.6 | 7.6 | 6.4 | -4.7 | 7.1
O=c1cc2oc3cc(O)c(O)cc3c(-c3ccccc3O)c-2cc1O | x | 26.7* | -62.2 | 41.8* | x | x
c1ccc(CNC2=NCCCCC2)cc1 | -0.2 | -4.0 | -7.0 | 3.4 | 10.0 | -4.1
COc1cccc(NC(=O)CN(C)C(=O)c2cccc(NS(=O)(=O)c3ccc(Br)cc3)c2)c1 | x | 29.5* | 0.1 | 4.3 | x | x
CCOc1ccc(N(C)Cc2cc(=O)oc3ccc(OCC)cc23)cc1 | x | 0.7 | 6.4 | 9.0 | x | x
O=C(COC(=O)c1ccc([N+](=O)[O-])s1)NCCc1ccccc1 | 6.0 | 16.5 | 32.2* | 34.2* | x | 16.8
C=C(C(=O)O)C1CCC2(C)CCCC(C)(O)C2C1 (stereo not given) | -6.2 | 28.5* | 5.7 | 2.8 | 4.6 | 1.6
CC1CCN(S(=O)(=O)c2cccc(C(=O)N(Cc3ccccc3)c3ccccn3)c2)CC1 | -2.0 | 24.6* | 4.6 | 2.8 | -2.7 | 0.3
COCC(C)N=C1NN=C(c2cc(C)n(Cc3ccccc3Cl)c2C)CS1 (stereo not given) | 0.6 | 6.9 | 10.0 | 5.8 | 0.9 | 26.4*
CN1CCC(OC(=O)c2ccccc2)CC1 | 9.2 | 1.2 | 11.8 | -3.0 | 26.0* | 6.8
CCCc1ccc(OCc2ccc(C(=O)N/N=C/c3cccnc3)o2)cc1 | x | -2.1 | -8.8 | -17.2 | x | x
Cc1noc(C)c1NC(=O)Nc1cccc2c1O[C@@H](CN(C)Cc1ccc3c(c1)OCO3)[C@@H](C)CN([C@H](C)CO)C2=O | x | 5.1 | 5.4 | -1.6 | x | 1.5
SMILES | PME-1 inh | PAFAH1B2 FP inh | PAFAH1B3 FP inh | PAFAH2 FP inh | Fam108B inh | pPAFAH FP inh
O=C(N/N=C/c1c[nH]c2ccccc12)C1CC1(c1ccccc1)c1ccccc1 (stereo not given) | 30.7* | 3.5 | 8.2 | 4.4 | 12.4 | 8.8
Cc1cccc(C)c1NC(=O)CN(C)S(=O)(=O)c1ccc(-c2ccc(=O)[nH]n2)s1 | -4.0 | -0.5 | 7.5 | -1.2 | -6.1 | -2.9
CCOc1ccc(N(CC(=O)NCCc2ccc(Cl)cc2)S(=O)(=O)c2c(C)[nH]c(=O)[nH]c2=O)cc1 | -1.0 | 28.1* | 11.4 | 7.0 | -0.8 | 5.9
O=C(/C=C/c1ccc([N+](=O)[O-])cc1)/C=C/c1ccco1 | 2.9 | -2.5 | 9.1 | 15.4 | 6.2 | 62.1*
CCC(C)N1C(=O)/C(=C/c2c(NCCCOC(C)C)nc3c(C)cccn3c2=O)SC1=S (stereo not given) | -20.1 | 34.4* | 37.5* | 52.0* | 4.0 | -0.3
O=C(Oc1c(CN2CCOCC2)cc(Cl)c2cccnc12)c1ccccc1 | -0.6 | 5.8 | 8.8 | 0.8 | -2.1 | 2.7
COc1ccc(Cl)cc1C(=O)NN=C1CCCC1 | -0.4 | -1.5 | -1.8 | 3.7 | -4.5 | 3.1
C/C(CCC(=O)O)=N/Nc1ccc([N+](=O)[O-])cc1[N+](=O)[O-] | 0.6 | -3.8 | 3.5 | -0.6 | -2.1 | -2.4
Cc1cc(C)c(NS(=O)(=O)c2c(C(=O)N3CCOCC3)c(C)n(C)c2C)c(C)c1 | -0.5 | -0.1 | 7.5 | 2.0 | -0.2 | 29.2*
Cc1ccc(/C=C2\SC(=S)N(C3CCS(=O)(=O)C3)C2=O)o1 (stereo not given) | -1.2 | -6.7 | 6.5 | -5.6 | 4.8 | 11.2
O=C(CSc1ncccc1C(=O)O)NC1CCCCC1 | -0.9 | 3.6 | -5.0 | 0.2 | 2.1 | 3.7
NS(=O)(=O)c1cccc(NC(=O)CC23CC4CC(C2)CC(CC(=O)Nc2cccc(S(N)(=O)=O)c2)(C4)C3)c1 | -3.0 | 35.7* | 6.9 | -4.3 | -3.1 | 6.0
Cc1cccc(C)c1OCC(=O)Nc1ccc2c(c1)OCCO2 | 6.2 | 4.3 | 3.9 | 1.0 | 0.5 | 6.8
O=C(Nc1cccc(Cl)c1)c1ccc(S(=O)(=O)NCC2CCCO2)cc1 (stereo not given) | 1.1 | -4.4 | 0.5 | 0.6 | -0.6 | 4.9
COc1ccc(/C=N\NC(=S)SCN2C(=O)C3CCC(C)(C2=O)C3(C)C)cc1 (stereo not given) | -4.5 | 1.4 | 3.6 | 11.9 | 3.3 | 6.7
Cn1c(N)c(N=O)c(=O)n(C)c1=S | x | 1.2 | 3.4 | 2.9 | x | x
O=C(Cn1nc(Br)nc1Br)c1ccccc1 | -6.2 | 29.4* | 46.7* | 51.5* | 5.0 | 4.1
COc1ccc(Cc2nnc(N/N=C/c3ccc(O)cc3O)[nH]c2=O)cc1OC | 2.5 | 2.5 | 11.5 | 8.8 | 3.2 | 0.4
CSc1ccccc1NC(=O)CSc1cccc[n+]1[O-] | x | 1.2 | 4.1 | -0.2 | x | 5.4
COc1cc2c(C(F)(F)F)c(-c3ccc(C#N)cc3)oc(=O)c2cc1OC | x | 6.7 | -5.9 | 7.6 | x | -0.4
CCN(CC)c1ccc(NC(=O)CSc2nc(C3CC3)nc3ccccc23)cc1C | 4.1 | 4.2 | 7.1 | 7.2 | -2.1 | 30.7*
